PubChem BioAssay AID504523 (Broad Institute, 2011)
In all, about 340,000 compounds went through this assay and about 490 (0.14%) were called active. The sample as a whole holds a higher share of actives than the screen did. Values without a mark were called inactive. Cut-off read from the data, not from the text of the source: active = inhibition above about 12%; inconclusive = no clear call, values can overlap the other calls; inactive = below about 7.3%.

What follows are molecules tested against Kelch-like ECH-associated protein 1 (Homo sapiens) (UniProt Q14145) (assay: disruptors of Keap1 binding to Nrf2 – biochemical, fluorescence polarization, single point, primary screen (AID 504523;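 note: human Keap1 Kelch domain with fluorescein labeled Nrf2 9mer peptide probe; 0% = neutral control wells and 100% = peptide positive control; higher means more block of Keap1 binding to Nrf2 peptide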)). Conditions: Keap1 Kelch-Nrf2 peptide fluorescence polarization, 1536-well; at 9.4 µM; active compounds read high.
Chain of Kelch-like ECH-associated protein 1 (Homo sapiens) (Q14145 whole entry, looked up, the tested form may be a part): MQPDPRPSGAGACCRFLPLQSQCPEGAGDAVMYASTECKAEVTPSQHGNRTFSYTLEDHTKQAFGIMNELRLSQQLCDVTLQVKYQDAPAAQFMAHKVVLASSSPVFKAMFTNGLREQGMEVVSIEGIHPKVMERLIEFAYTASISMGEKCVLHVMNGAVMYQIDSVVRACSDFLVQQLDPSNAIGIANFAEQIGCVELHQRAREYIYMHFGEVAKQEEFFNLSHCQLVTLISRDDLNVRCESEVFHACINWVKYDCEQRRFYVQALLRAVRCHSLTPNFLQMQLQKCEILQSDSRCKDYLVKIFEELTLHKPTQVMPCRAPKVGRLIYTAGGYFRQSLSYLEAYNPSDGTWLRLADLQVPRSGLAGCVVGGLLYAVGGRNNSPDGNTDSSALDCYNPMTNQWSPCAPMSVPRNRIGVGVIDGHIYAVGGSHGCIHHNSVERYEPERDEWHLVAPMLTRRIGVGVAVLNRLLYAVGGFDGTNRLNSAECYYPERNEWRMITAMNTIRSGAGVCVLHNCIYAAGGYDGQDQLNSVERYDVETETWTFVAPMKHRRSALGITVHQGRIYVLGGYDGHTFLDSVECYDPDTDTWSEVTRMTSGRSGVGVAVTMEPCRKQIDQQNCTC

Row | Compound | inhibition
1 | COc1cccc(CC(=O)N2CCCC(CCC(=O)N3CCN(c4ccccn4)CC3)C2)c1 (stereo not given) | 2.29%
2 | COc1ccc(-c2nonc2NC(=O)c2oc3ccc(F)cc3c2C)cc1OC | 4.52%
3 | COc1ccc(CCNC(=O)COC(=O)Cc2cccc(F)c2)cc1 | -1.56%
4 | Cc1ccccc1OCC(=O)NCC(=O)OCC(=O)c1ccc2ccccc2c1 | -0.965%
5 | COC(=O)C[n+]1cccc2ccccc21 | 36.4% (active)
6 | Brc1ccc(C2=CC(c3ccco3)n3ncnc3N2)cc1 (stereo not given) | 36.1% (active)
7 | CN(C(=O)CC1C(=O)NCCN1Cc1ccc(F)cc1Cl)C1CCCCC1 (stereo not given) | -12.6%
8 | Cc1ccc(-n2ncc(C(=O)NC3CC3)c2C2CCN(C(=O)OC(C)(C)C)CC2)c(C)c1 | -3.33%
9 | Cc1cc(=O)oc(C)c1C(=O)NC1CC(C)(C)NC(C)(C)C1 | -0.963%
10 | CC1(C)Cc2ccccc2-c2nnc(-c3cccc(O)c3)n21 | -0.455%
11 | CCCCN(C(=O)C(CCSC)N1C(=O)c2ccccc2C1=O)c1c(N)n(CCC)c(=O)[nH]c1=O (stereo not given) | -8.81%
12 | CCOC(=O)c1c(NC(=O)CSc2nnc(CNc3ccc(C)cc3C)o2)sc(C)c1C | 3.69%
13 | COc1ccc(S(=O)(=O)n2nc(C)c(S(=O)(=O)N3CCOCC3)c2C)cc1 | -1.09%
14 | COc1ccc(C(CNC(=O)c2cc(S(=O)(=O)Nc3cccc(C)c3)ccc2C)N2CCCC2)cc1 (stereo not given) | -2.75%
15 | Cc1ccc(CC2CC(=O)N(c3nc(C)cc(C)n3)C2=O)cc1 (stereo not given) | 1.11%
16 | COc1ccc(Cl)cc1NC(=O)CN(C)C(=O)c1ccc2n[nH]nc2c1 | 0.863%
17 | O=C1[C@H]2[C@@H](c3ccc(F)cc3)N3C(=O)N(c4ccc(C(F)(F)F)cc4)C(=O)[C@@]3(Cc3ccccc3)[C@H]2C(=O)N1C1CCCCC1 | -3.09%
18 | O=C(CNCc1ccco1)Nc1cc(S(=O)(=O)N2CCOCC2)ccc1N1CCCC1 | -2.82%
19 | Cc1nn(C)cc1N1C(=O)c2cccc3c(N)ccc(c23)C1=O | 71% (active)
20 | Cn1c(CCNS(=O)(=O)c2ccc(F)cc2)nnc1SCc1cccnc1 | -1.02%
21 | CCCCC(=O)Nc1ccc(C(=O)NCCCn2ccnc2)cc1 | -4.02%
22 | CCN(CC)CCCC(C)n1c2nc(=O)[nH]c(=O)c-2nc2cc(Cl)ccc21 (stereo not given) | 152% (active)
23 | CN1CCOC1c1ccc(C2OCCN2C)cc1 (stereo not given) | 1.77%
24 | NC(=O)c1ccccc1N=Cc1ccc2ccccc2c1 | -5.11%
25 | O=S(=O)(c1ccc(Br)cc1)c1nc(-c2ccccc2)oc1N1CCOCC1 | -9.08%
